SmPrx2 inh: blocks S. mansoni peroxiredoxin 2 enzymatic activity. S. mansoni Prx2 activity coupled to TGR/GSH (TGR is thioredoxin glutathione reductase), NADPH fluorescence loss, qHTS. 0.07% of 65,000 active. Potency, µM
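Enzyme mix: 100 uM NADPH, 25 nM TGR, 700 uM GSH, 50 nM Prx2 in 100 mM phosphate pH 7.4, 10 mM EDTA, 0.01% Tween-20. 15 min RT with compound; NADPH/GSH added, H2O2 starts reaction; NADPH fluorescence read 8 min.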
AmpC inh det: blocks E. coli AmpC beta-lactamase in presence of detergent | AID 584 | 0.09% of 71,000 active | Potency, µM (top dose mostly 28.7 µM), for the others: at the highest dose activity change, negative = inhibition | purified AmpC, nitrocefin hydrolysis with detergent; active = well fitted curve in the direction sought with a large enough effect; inconclusive = small, poorly fitted or top-dose-only effect; note: % is set by controls: 0 for no effect and ±100 for the full control effect
Target sequence (P00811 whole entry, looked up): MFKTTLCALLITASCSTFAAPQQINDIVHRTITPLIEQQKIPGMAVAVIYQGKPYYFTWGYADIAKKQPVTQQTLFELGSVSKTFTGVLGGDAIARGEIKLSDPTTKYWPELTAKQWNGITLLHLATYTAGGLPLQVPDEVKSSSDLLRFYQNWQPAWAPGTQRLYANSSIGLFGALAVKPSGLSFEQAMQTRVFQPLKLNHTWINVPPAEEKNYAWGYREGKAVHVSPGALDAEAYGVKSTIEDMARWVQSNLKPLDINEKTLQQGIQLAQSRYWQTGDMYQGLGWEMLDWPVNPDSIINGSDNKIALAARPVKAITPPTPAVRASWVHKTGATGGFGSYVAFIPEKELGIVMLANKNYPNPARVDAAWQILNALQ
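E. coli AmpC (5.3 nM) in 20 mM phosphate pH 7.0 with 0.01% Triton X-100, preincubated 15 min RT with compound; nitrocefin (2 uL of 800 uM stock) hydrolysis followed by 480 nm absorbance every 20 s over 4 min.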
AmpC nodet inh: inhibitors of E. coli AmpC beta-lactamase without detergent | P00811 | AmpC nitrocefin hydrolysis, absorbance 480 nm, no detergent | Potency, µM (highest dose often 28.7 µM), without a hit: top-dose activity change, negative = inhibition | 1.8% of 71,000 active; note: % of control where 0% means no effect
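AmpC, 20 mM phosphate pH 7.0; 15 min cpd preinc, RT; start with nitrocefin (800 uM stock); A480 kinetic read, 20 s intervals, 4 min. No-enzyme wells = negative control.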
LT uptake inh: blocks cellular internalization of anthrax lethal toxin; Cells, anthrax lethal toxin internalization, FRET ratio (460/530); Potency, µM (highest dose often 40 µM), for the others: at the top dose activity change, negative = inhibition, actives largely listed as inhibitors; 0.67% of 70,000 active; AID 912; note: % is set by controls: 0 for no effect and ±100 for the full control effect; nearly all actives have a fitted effect of over 50% in size
Active calls of the source: *; ? = inconclusive; . = not tested or not shown; + = active, no number; ! = not confirmed by another sample; [ ] = remark or other dose. Rows were chosen to be rich in hits. Some 2.6% of all compounds tested hit in one or more screens of this group. Unless noted, calls come from the whole dose curve. Potency is the fitted concentration of half-maximal effect.

SMILES	SmPrx2 inh	AmpC inh det	AmpC nodet inh	LT uptake inh
O=C(NC1CCCCCC1)C1CCN(S(=O)(=O)c2cccc3cccnc23)CC1	>57	30.5%	22.6%	-14.8%
CC1=C(C(=O)Nc2ccccc2)C(c2ccco2)C(C#N)=C(SCC(=O)OC(C)C)N1 (centres undefined)	.	5.8%	15.8%	?
CCCCN(CC)CCNC(=O)c1cc2c(C)nc3ccccc3c2o1	>57	2.5%	11.5%	12.6µM*
CCOC(=O)N1CCN(C(=O)C2CCCN(S(=O)(=O)c3cccnc3)C2)CC1 (centres undefined)	>57	13.8%	3.98µM*[single pt active]	1.3%
O=C(Cn1c(=O)oc2ccccc21)N1CCN(c2ccc(N3CCOCC3)nn2)CC1	>57	12.5%	2.51µM*[single pt active]	1.9%
CCn1cc(C(=O)NCc2ccc(Cl)cc2)c(=O)c2cc(S(=O)(=O)N3CCOCC3)ccc21	>57	14.0%	3.98µM*[single pt active]	-17.1%
O=C1c2ccccc2C(O)N1c1cccnc1 (centres undefined)	>57	14.0%	3.98µM*[single pt active]	-7.0%
COc1cccc(Nc2ncc3nc(CCc4ccccc4)c(=O)n(C[C@H]4CCCO4)c3n2)c1	>57	-1.1%	46.9%	?
Cc1ccc(NC(=O)CC2Oc3ccccc3NC2=O)c(C)c1 (centres undefined)	>57	13.0%	3.98µM*[single pt active]	0.4%
Oc1c(Cl)c(Cl)c(Cl)c(Cl)c1Cl	.	7.1%	1.4%	20µM*
O=C(CN1CCCCC1)Nc1ccc(S(=O)(=O)N2CCCCCC2)cc1	>57	-6.9%	0.8%	-4.0%
O=C(O)C(Sc1ccc(Cl)cc1)Sc1ccc(Cl)cc1	>57	-3.2%[5.75 µM]	2.9%[5.75 µM]	2.0%[8 µM]
CO[C@@H]1CC[C@@]2(C)[C@@H](CC[C@@]3(C)[C@H]2CC=C2[C@H]4CC(C)(C)[C@H](O)[C@@H](OC(C)=O)[C@]4(CO)[C@H](O)C[C@]23C)[C@@]1(C)CO (tested in a mixture with another compound)	>57	-3.3%[12.8 µM]	100.3%[12.8 µM]	-7.5%[3.58 µM]
CC(=O)N[C@H](c1ccccc1)[C@@]1(C)C[C@@H]1[C@@H](C)C(=O)Nc1ccc2ccccc2c1	>57	1.0%	89.6%	?
CC(C)CCOC(=O)C1C2C=CC3(CN(Cc4cccs4)C(=O)C13)O2 (centres undefined)	>57	9.4%	3.98µM*[single pt active]	-8.9%
OCC(CO)(CO)N=Cc1cc(Br)ccc1O	>57	3.7%	-6.5%	-19.8%
CCOc1ccc2[nH]c(C)c(CN(C)C)c(=O)c2c1	.	-3.3%	-3.3%	?
CCNc1ncc2nc(-c3cn(C)c4ccccc34)c(=O)n(-c3ccccc3)c2n1	>57	-1.2%	1.5%	?
O=C(NCc1ccc(Cl)cc1)c1cc(-c2cccs2)on1	>57	18.7%	7.94µM*	2.5%
O=c1cccc2n1C[C@H]1C[C@@H]2CN(CCO)C1	>57	-1.8%	9.5%	-0.4%
COc1cccc(-n2c(Cc3cc(=O)[nH]c(=O)[nH]3)nnc2SC(C)C)c1	>57	12.5%	3.98µM*[single pt active]	5.2%
N[C@@]1(C(=O)O)CCC[C@@H]1C(=O)O	>57	-2.1%[5.75 µM]	-7.5%[5.75 µM]	-5.6%[8 µM]
CCc1cc2c(=O)n(Cc3ccco3)c(SCc3c(C)noc3C)nc2s1	>57	6.7%	28.6%	10µM*
CC(=O)C1=C(C)NC(SCC(=O)c2ccc(Cl)c(Cl)c2)=C(C#N)C1c1ccco1 (centres undefined)	.	6.3%	-3.5%	?
COC(=O)CCc1nc2ccccc2[nH]c1=O	>57	3.8%	-4.7%	0.1%
SMILES	SmPrx2 inh	AmpC inh det	AmpC nodet inh	LT uptake inh
O=C(NCCC1=CCCCC1)C1CCCN(S(=O)(=O)c2cccc3cccnc23)C1 (centres undefined)	>57	0.2%	63.4%	-27.0%
CCOC(=O)CCc1c(C)nc2c(c(C)nn2C(C)(C)C)c1C	>57	12.7%	3.98µM*[single pt active]	?
CC(C)N(CCCNC(=O)CC1Oc2ccccc2NC1=O)Cc1ccccc1 (centres undefined)	>57	12.2%	3.98µM*[single pt active]	-14.0%
CCOc1ccc(Cn2nnc(C(=O)Nc3cc(OC)cc(OC)c3)c2N)cc1	>57	11.1%	3.16µM*	19.0%
CCCC[C@@H]1C[C@H]1C(NC(=O)Cc1ccccc1)c1ccc(Cl)cc1 (some centres undefined)	>57	1.6%	0.6%	?
Cc1c2ccncc2c(C)c2c1[nH]c1ccccc12	>57	-4.3%[12.8 µM]	1.3%[12.8 µM]	5.01µM*
CC1(C)Cc2c(c(N3CCOCC3)nc3sc(C(=O)N4CCCCC4)c(N)c23)CO1	>57	25.1%	3.98µM*[single pt active]	-10.3%
O=C(Nc1cccc(F)c1)N1CC2(CCN(C(=O)c3cc(C(F)(F)F)cc(C(F)(F)F)c3)CC2)C1	>11.4	-0.2%	75.3%	1.9%
Cc1cc2nc(SCC(=O)Nc3nonc3C)c3c(c2cc1C)CCCC3	>57	1.3%	12.6µM*	-16.8%
COc1ccccc1CNC(=O)C1CCC(CNc2c(N3CCOCC3)c(=O)c2=O)CC1 (centres undefined)	>57	11.6%	27.8%	?
CS(=O)(=O)Nc1cccc(-c2ccc3ncnc(NCCN4CCOCC4)c3c2)c1	>57	6.8%	16.8%	-9.3%
O=C(Nc1nc(-c2cccs2)cs1)c1ccc(S(=O)(=O)N2CCCC2)cc1	>57	2.0%	12.6µM*	?
O=C(Cn1c(=O)oc2cc(S(=O)(=O)N3CCCC3)ccc21)Nc1ccc(C(F)(F)F)cc1	>57	18.5%	10µM*[single pt active]	-17.1%
Oc1ccccc1-c1cc(-c2ccc3c(c2)OCCO3)n[nH]1	>57	12.1%	-5.6%	20µM*
CCOC(=O)C(C(C)=O)c1c(Br)c(O)c(O)c2c(C(=O)c3ccc(C)cc3)coc12 (centres undefined)	>57	-3.0%	6.31µM*	?
CCOC(=O)N1CCN(c2nc(SC)nc3sc4c(c23)CC(C)(C)OC4)CC1	>57	?	?	?
O=C1/C(=C/Nc2ccc3c(c2)OCO3)CCc2ccccc21	.	3.6%	-17.3%	7.94µM*
CCOc1ccc(C2CC(c3cccc(C)c3)n3nc(N)nc3N2)cc1 (centres undefined)	>57	10.2%	30.6%	6.9%
CCOC(c1cc(OC)cc([N+](=O)[O-])c1OC)C(C)C(OC)[C@@H](C)/C=C/CC(=O)OC (some centres undefined)	.	.	.	-10.2%[8 µM]
O=C(CC1Oc2ccccc2NC1=O)NCCCN1CCCC1=O (centres undefined)	>57	16.1%	3.98µM*[single pt active]	1.5%
Cc1cccc(C2CC(c3ccc(Cl)cc3)Nc3nc(N)nn32)c1 (centres undefined)	>57	12.3%	3.98µM*[single pt active]	-2.1%
CCCn1c(-c2ccc(F)cc2)nc2c(NCCN3CCCC3)nc(C)nc21	.	13.4%	22.8%	-6.9%
O=C(CSc1nnc(-c2ccc(Cl)cc2)n1Cc1ccco1)Nc1ccc2c(c1)OCCO2	>57	-5.9%	+[single pt active]	?
O=C1c2ccccc2C(Nc2ccc(Cl)cn2)N1c1cccnc1 (centres undefined)	>57	12.2%	3.98µM*[single pt active]	-12.1%
CCOC(=O)N1CCC(NC(=O)c2cc3c(=O)n(C)c4ccccc4c3n2C)CC1	>57	14.2%	158.0%	?
SMILES	SmPrx2 inh	AmpC inh det	AmpC nodet inh	LT uptake inh
Cc1cc(C(=O)OCC(=O)Nc2cc(C)on2)c2ccccc2n1	>57	-2.2%	-2.7%	-11.6%
Cc1ccc2nc(NC(=O)C3CCCN(S(=O)(=O)c4cccnc4)C3)sc2c1 (centres undefined)	>57	12.8%	3.98µM*[single pt active]	-29.5%
COc1cccc2cc(C(=O)n3ccc(C)n3)c(=O)oc12	>57	10µM*	10µM*	-9.4%
COc1ccc(S(=O)(=O)Cc2ccc(C(=O)NC3CCCC3)o2)cc1	>57	14.9%	3.98µM*[single pt active]	-8.6%
Nc1c(Cl)cc(Cl)cc1Cl	.	9.7%	-11.6%	3.2%
Cc1cc(N)c2ccccc2[n+]1CCCCCCCCCC[n+]1c(C)cc(N)c2ccccc21	>57	-8.1%	?	?
CCOc1ccc(Cn2nnc(C(=O)NCCc3ccccc3)c2N)cc1	>57	10.2%	3.98µM*[single pt active]	-6.9%
COc1cccc(-c2nccc(NCc3cccnc3)n2)c1	>57	-7.0%	8.1%	14.0%

Screening data from PubChem.
